Source: PubChem BioAssay (National Center for Advancing Translational Sciences (NCATS))
p53null 32C kill = kills p53 null cells at the permissive temperature | Potency, µM (doses to about 46.1 µM), most hits filed as cytotoxic | AID 903 | H1299-neo p53 null cells, ATP luminescence, 24 h, 32C | 55,000 tested, 0.62% active; further: nearly all actives have a fitted effect of over 55% in size
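AC50 values derive from Hill modelling of qHTS concentration-response data (up to 46 uM) in H1299-neo cells. Cells were treated 24 h at 32C following overnight attachment at 37C; viability was read as cellular ATP.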
PMP22 txn = modulators of PMP22 gene transcription in S16 Schwann cells. 43,000 tested, 2% active. S16 Pmp22-F2sN Schwann cells, FLuc/NLuc coincidence luminescence, 24 h. Potency, µM (top dose mostly 57.5 µM), usual class: inhibitors; active means clear falling dose curves in both reporters; inconclusive means both reporters move, but less clearly or upward; inactive means either reporter flat; the % is the NLuc reporter signal
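qHTS, 1536-well. Cells seeded, compounds added by pin tool, 24 h 37C. Nano-Glo reagent 1 (lysis/FLuc), 10 min RT, read; Stop&Glo, 10 min RT, read NLuc.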
S16 F2sN tox = toxic to S16 Pmp22-F2sN Schwann cells. 43,000 tested, 0.48% active. S16 Pmp22-F2sN Schwann cells viability, CellTiter-Glo, 24 h. Potency, µM (doses to about 57.5 µM), most hits filed as cytotoxic. AID 1508642; further: nearly all actives have a fitted effect of over 65% in size
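S16 Pmp22-F2sN Schwann cells (500-1,000/well) in phenol-red-free DMEM with 10% FBS received 23 nL compound by pin tool for 24 h at 37 °C. Viability was then read as CellTiter-Glo luminescence after 15 min at room temperature.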
pS6 MEF inh = inhibitors of mTORC1 signaling in Tsc2-/- p53-/- MEF cells | Tsc2-/- p53-/- MEF, phospho-rpS6 immunofluorescence/PI, 24 h | Potency, µM (highest dose often 38.3 µM), most hits filed as inhibitors | 44,000 tested, 0.78% active | AID 493208; further: nearly all actives have a fitted effect of over 50% in size
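Readout is phospho-S6 Alexa 488 signal normalized to PI per well, reported as % active cells with thresholds set from rapamycin (7.5 nM) and DMSO controls. Cells: Tsc2-/-, p53-/- MEFs, 24 hrs compound at 37 C; PI cell number serves as viability.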
p53null 39C kill = p53 null cell cytotoxicity, nonpermissive temperature. H1299 p53-null (neo) cells, 39C, ATPlite viability, 24 h. Potency, µM (highest dose often 46.1 µM), most hits filed as cytotoxic. 55,000 tested, 0.97% active; further: nearly all actives have a fitted effect of over 50% in size
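Temperature-shift cytotoxicity format: compound titrations on p53-null or A138V-expressing H1299 cells held 24 hr at 39C, cell ATP then measured, AC50 from Hill model.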
Hits are given with their value; – = inactive; ? = inconclusive; · = no result shown. Only some compounds are listed: those with a hit (about 3.2% of all), similar ones and a draw of the others. Unless noted, the call rests on the fitted dose curve; in most records, active means well fitted curve in the direction sought with a large enough effect; inconclusive means small, poorly fitted or top-dose-only effect, or another doubt; inactive means no such curve, though single readings can be large; an effect the other way counts as inactive or inconclusive.

SMILES | p53null 32C kill | PMP22 txn | S16 F2sN tox | pS6 MEF inh | p53null 39C kill
CCCCc1c(C)nc2c(-c3ccc(Cl)cc3)c(C)[nH]n2c1=O | · | 11µM | 5µM | – | ·
Brc1cccc(-c2nnc(CN3CCN(c4ccccn4)CC3)o2)c1 | – | – | – | – | –
COCCCn1c(SCC(=O)Nc2ccc(F)cc2)nc2c(sc3ccccc32)c1=O | – | ? | – | – | –
COc1ccc(OC)c(NC(=O)c2cnc(N3CCCCC3)c3ccccc23)c1 | – | ? | – | – | –
O=C(Nc1ccc2oc(-c3cc(Br)ccc3Cl)nc2c1)c1ccc2ccccc2c1 | – | ? | 22µM | – | ?
COc1ccc(OC)c(CNC(=O)C2CCCCN2S(=O)(=O)c2ccc(F)cc2)c1 (configuration not stated) | – | · | · | – | –
COc1ccc(-c2noc(CSc3nnc(-c4ccncc4)n3-c3ccc(OC)cc3)n2)cc1 | – | 2.4µM | ? | – | –
CCN1C(C(=O)c2ccccc2)=C(OC(=O)c2ccccc2OC)c2ccccc2S1(=O)=O | ? | ? | – | – | 13µM
COC(=O)Cc1c(C)nc2nc(-c3ccc(C)cc3)[nH]n2c1=O | 10µM | – | – | – | ?
COc1ccc(N(Cc2ccccc2)C(=O)c2nc(S(C)(=O)=O)ncc2Cl)cc1 | 13µM | 1.8µM | 4.5µM | 2.1µM | 11µM
COc1ccc2c(c1)CC(C(=O)Nc1ccc(OC)cc1OC)CO2 (configuration not stated) | – | – | – | – | –
COc1cccc(C(=O)NC(c2ccc(Cl)cc2)c2cc(Cl)c3cccnc3c2O)c1 (configuration not stated) | ? | 4.6µM | 5µM | – | –
c1ccc(-c2nc(-c3ccccn3)no2)cc1 | 5.6µM | · | · | · | 7.9µM
Cc1ccc(Cl)cc1NC(=O)C1CCN(c2nnc(C)c3c(C)n(-c4ccccc4)nc23)CC1 | ? | ? | – | – | 13µM
CCCCN(CCCNC(=O)c1cc(Nc2ccc(OC)cc2OC)nc2ccccc12)Cc1ccccc1 | – | ? | – | – | ?
CCc1ccc(CNC(=O)C2CCCN(c3nnc(C)c4c(C)n(-c5ccccc5)nc34)C2)cc1 (configuration not stated) | – | ? | ? | – | 16µM
COc1cc(C(=O)NC(c2ccc(Cl)cc2)c2cc(Cl)c3cccnc3c2O)cc(OC)c1OC (configuration not stated) | ? | ? | 3.2µM | – | –
Cc1nn(-c2ccccc2)c2sc(C(=O)Nc3cccc(O)c3)cc12 | – | ? | ? | – | 25µM
COc1cc(OC)c(NC(=O)c2cc(C)nc3c2c(C)nn3-c2ccc(C)cc2)cc1Cl | – | – | – | – | –
CC(C)c1ccc(S(=O)(=O)/N=C2/C=C(Sc3ncn[nH]3)C(=O)c3ccccc32)cc1 | 6.3µM | · | · | · | ·
Cc1ccc(NC(=O)c2cc3c(s2)CCCC3)cc1S(=O)(=O)Nc1ccccc1Cl | – | · | · | · | –
CCOC(=O)N1CCN(Cc2nc3cc(NC(=O)CC(C)C)ccc3n2C(C)C)CC1 | – | ? | – | ? | ?
CNC(=O)c1cc2c(n(-c3ccc(C)cc3)c1=O)CC(C)(C)CC2=O | – | – | – | – | –
COc1ccc(Cn2c(SCc3ccc(C(=O)NC4CCCCC4)cc3)nc3ccncc32)cc1 | – | ? | – | – | –
CCc1ccc(NC(=O)Nc2ccccc2OCc2cc(=O)n3ccccc3n2)cc1 | ? | ? | – | – | 2µM
SMILES | p53null 32C kill | PMP22 txn | S16 F2sN tox | pS6 MEF inh | p53null 39C kill
Oc1ccc(Nc2nc(-c3ccc(Cl)cc3)nc3ccccc23)cc1 | ? | ? | ? | ? | 16µM
Cc1cccc(NC(=O)CCNS(=O)(=O)c2cccc3nonc23)c1 | – | – | – | – | –
Cc1ccccc1C(=O)Nc1cccc(NC(=O)c2ccc(C(C)(C)C)cc2)c1 | 13µM | ? | – | – | ?
CCCCN1C(C(=O)c2ccccc2)=C(OC(C)=O)c2ccccc2S1(=O)=O | ? | ? | ? | ? | 5µM
Cc1nnc(N2CCC(C(=O)NCCc3ccccc3Cl)CC2)c2nn(-c3ccccc3)c(C)c12 | ? | ? | 35µM | – | 10µM
CCCCc1ccc(Nc2cc(C)nc(-n3nc(C)cc3C)n2)cc1 | – | 15µM | ? | – | 13µM
CCc1ccccc1NC(=O)C(=O)NCCc1sc(-c2cccc(F)c2)nc1C | – | ? | – | – | –
CCOc1ccccc1CNC(=O)CSc1n[nH]c(-c2ccccc2Cl)n1 | – | – | – | – | –
CS(=O)(=O)c1ncc(Cl)c(C(=O)N2CCN(c3cccc(Cl)c3)CC2)n1 | 14µM | ? | 3.2µM | 0.46µM | –
CCOC(=O)c1ccc(NC(=O)Cn2cc(C(=O)c3ccc(Cl)cc3)c(=O)c3ccc(C)nc32)cc1 | – | 12µM | ? | – | –
COc1ccc(OC)c(CNC(=O)c2cc(=O)[nH]c3ccc(S(=O)(=O)N4CCCCC4C)cc23)c1 (configuration not stated) | – | – | – | – | –
CCCOc1ccc(-c2nc3ccccc3c(=O)o2)cc1 | 16µM | – | – | – | 5µM
COc1ccccc1Nc1c2c(nc3ccc(NC(=O)c4ccccc4F)cc13)CCCC2 | – | ? | ? | ? | –
COC(=O)c1cc(S(=O)(=O)N2CCN(c3cccc(C)c3)C(C)C2)cn1C (configuration not stated) | – | – | – | – | 13µM
CCN(CC)c1ccc(-c2nc(-c3ccccn3)no2)cc1[N+](=O)[O-] | – | ? | – | – | –
COc1ccc2oc(=O)c(C(=O)Nc3cccc(C(=O)O)c3)cc2c1 | 10µM | – | – | – | 7.9µM
CC1CCN(C(=O)c2ccc(NC(=O)c3nsc4ccccc34)cc2)CC1 | ? | – | – | – | ?
CC(C)Cn1c(=O)c2ccccc2n2c(-c3ccc(Br)cc3)nnc12 | – | – | – | – | –
O=C(NCc1ccc(Cl)cc1)c1ccc2c(c1)N(Cc1ccccc1F)C(=O)c1ccccc1S2=O (configuration not stated) | – | ? | – | – | –
COC(=O)c1cccc(NC(=O)c2nsc3ccccc23)c1 | 3.2µM | – | – | – | 7.1µM
COc1cccc(C(=O)NC2=NC(c3ccccc3F)CC(=O)N2)c1 (configuration not stated) | – | ? | – | – | –
Cc1ccc(NC(=O)C2(c3cccs3)CCOCC2)cc1Cl | – | – | – | – | –
CCOC(=O)c1ccc(NC(=O)c2cnc(N3CCCC3)nc2C)cc1 | – | ? | – | – | –
Cn1cc(CN(C(=O)Nc2ccc(Cl)c(Cl)c2)C2CCCCC2)c2ccccc21 | – | – | – | – | –
CCn1c(CN2CCCCC2)nc2cc(NC(=O)c3ccccc3[N+](=O)[O-])ccc21 | – | ? | – | – | –
COc1ccc(C)cc1NC(=O)CCNS(=O)(=O)c1cccc2nonc12 | – | – | – | 21µM | –
COc1cc(-c2nc3ncccn3c2Nc2ccc(C)cc2C)ccc1O | – | – | ? | 15µM | –
Cc1nc2c(-c3ccccc3)c(C)[nH]n2c(=O)c1Cc1ccc(C(C)C)cc1 | · | ? | 8.9µM | – | ·
